Compound activity: PubChem, National Center for Advancing Translational Sciences (NCATS)
This excerpt belongs to a sample that is enriched for hits.
ASM inhibitor: Inhibitors of Secretory Acid Sphingomyelinase (S-ASM): qHTS | Sphingomyelin phosphodiesterase (Homo sapiens), P17405 | placental ASM, HMU-PC fluorogenic substrate, 60 min | Potency, µM (series often up to 57.5 µM), for inactives: at the top dose activity change, negative = inhibition, hits mostly inhibitors | 340,000 tested, 0.006% active; further: potency means the concentration at half of the fitted maximal effect
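Human placenta-derived ASM enzyme was preincubated with compound for 10 minutes at room temperature, then given fluorogenic substrate HMU-PC0 (9 uM final) for 60 minutes at 37 °C; a pH 10 stop preceded fluorescence reading at Ex 386/Em 447 nm.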
ClpP mod: qHTS Assay for Activators of ClpP. purified B. subtilis ClpP, FRET peptide cleavage, 20 min. AID 651965, 2013. 340,000 tested, 1.9% active. Potency, µM (titrated, usually from 57.5 µM), for inactives: at the highest dose activity change, negative = active. ATP-dependent Clp protease proteolytic subunit (Bacillus subtilis (strain 168)), P80244; active means well fitted falling curve with a large enough effect; inconclusive means small, poorly fitted or top-dose-only effect; inactive means no such curve, though single readings can be large or run the other way; further: potency means the concentration at half of the fitted maximal effect; the source files actives as falling curves though it sought activators and does not explain the sign; nearly all actives have a fitted effect of over 65% in size
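FRET quenching reversal measured ClpP activation: 10 microg/mL B. subtilis ClpP at pH 8 with the FRET-FV decapeptide, read at 430 nm after 320 nm excitation. The 20-min minus 0-min signal was scaled between DMSO/no-enzyme wells and ADEP (5.8 microM final).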
Mito fusion yeast: qHTS Assay for Small Molecule Inhibitors of Mitochondrial Division or Activators of Mitochondrial Fusion. S. cerevisiae fusion-defective mutant growth rescue, CellTiterGlo 48 h. Potency, µM (top dose mostly 46.1 µM), for inactives: at the top dose growth rescue (activation), hits mostly activators. 320,000 tested, 0.23% active; further: potency means the concentration at half of the fitted maximal effect; % of control where 0% means no effect; nearly all actives have a fitted effect of over 45% in size
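Luminescent cell viability in 1536-well qHTS format served as the measure of rescued growth in ts fusion-mutant S. cerevisiae cultured on non-fermentable YPEG for 48 hours at 37C.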
RGS4 inhibitor: Inhibitors of Regulator of G Protein Signaling (RGS) 4: qHTS. Regulator of G-protein signaling 4 (Homo sapiens), P49798. Transcreener GDP fluorescence polarization, RGS4-accelerated GTP hydrolysis. Potency, µM (series often up to 114 µM), for inactives: top-dose activity change, negative = inhibition, most hits filed as inhibitors. 390,000 tested, 0.039% active. AID 504845, 2011; further: potency means the concentration at half of the fitted maximal effect; on the % scale 0 is the no-effect control and ±100 the full control effect; nearly all actives have a fitted effect of over 75% in size
Target sequence (P49798 whole entry, looked up): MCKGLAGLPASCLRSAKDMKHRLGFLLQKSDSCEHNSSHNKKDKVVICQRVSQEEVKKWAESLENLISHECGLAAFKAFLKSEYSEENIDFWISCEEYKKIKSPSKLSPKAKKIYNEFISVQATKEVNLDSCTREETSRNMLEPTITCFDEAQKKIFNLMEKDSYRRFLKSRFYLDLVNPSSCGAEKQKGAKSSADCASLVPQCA
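MLSMR compounds (23 nl, pin-transferred) preincubated 10 min at room temperature with a 500nM (2x) first reagent, then RGS4 at 900nM (2x) plus Transcreener GDP mix added; fluorescence polarization (620/688 nm) read before and after 90 min at 30 °C.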
IDH1 R132H inh: qHTS for Inhibitors of mutant isocitrate dehydrogenase 1 (IDH1): qHTS; 390,000 tested, 0.093% active; Isocitrate dehydrogenase [NADP] cytoplasmic (Homo sapiens), O75874; Potency, µM (top dose mostly 76.6 µM), inactives show top-dose activity change, negative = inhibition, actives largely listed as inhibitors; IDH1-R132H enzyme, NADPH consumption, diaphorase/resazurin fluorescence; AID 602179, 2012; further: potency means the concentration at half of the fitted maximal effect; on the % scale 0 is the no-effect control and ±100 the full control effect; nearly all actives have a fitted effect of over 65% in size
Target sequence (O75874 whole entry R132H, stated change not applied): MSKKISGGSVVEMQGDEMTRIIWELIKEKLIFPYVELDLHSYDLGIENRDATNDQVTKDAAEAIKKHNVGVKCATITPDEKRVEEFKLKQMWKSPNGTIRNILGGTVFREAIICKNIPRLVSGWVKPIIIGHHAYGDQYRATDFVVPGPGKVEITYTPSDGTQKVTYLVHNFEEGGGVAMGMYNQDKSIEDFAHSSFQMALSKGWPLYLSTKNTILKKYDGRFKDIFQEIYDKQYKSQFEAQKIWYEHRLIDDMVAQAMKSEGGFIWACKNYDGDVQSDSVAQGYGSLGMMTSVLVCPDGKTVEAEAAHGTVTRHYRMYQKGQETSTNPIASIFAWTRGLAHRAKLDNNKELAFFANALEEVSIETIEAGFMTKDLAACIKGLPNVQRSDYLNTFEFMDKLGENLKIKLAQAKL
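IDH1-R132H (0.5 ug/mL) preincubated 30 min with compound, then NADPH (0.016 mM) and alpha-KG (2 mM) added; 80 min at RT, pH 7.5. Remaining NADPH coupled via diaphorase/resazurin to fluorescence (540/590 nm); concentration-response curves normalized to no-enzyme control.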
LDHA block: qHTS assay for inhibitors of human lactate dehydrogenase | L-lactate dehydrogenase A chain (Homo sapiens), P00338 | purified LDHA, NADH/diaphorase-resazurin fluorescence; active compounds read low | activity change, % (values are at about 110 or 230 µM) | 480,000 tested, 0.15% active | AID 1347041, 2019; in the data active means activity change below about -30%; inconclusive means mostly about -25% to -30%;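 further: plate controls were DMSO wells for no effect and wells without enzyme for full effect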
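Human LDH5 at 2 nM final in Tris HCl pH 7.4 with 0.06 mM NADH and 0.2 mM pyruvate, reacted 5 minutes at room temperature. Remaining NADH coupled via diaphorase/resazurin; resorufin fluorescence read at 0 and 20 minutes, normalized to enzyme-free and DMSO wells.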
* marks the source's active call; other numbers are inactive results; ! = a repeat was not active. Unless noted, the call rests on the fitted dose curve; in most records, active means well fitted curve in the direction sought with a large enough effect; inconclusive means small, poorly fitted or top-dose-only effect, or another doubt; inactive means no such curve, though single readings can be large; an effect the other way counts as inactive or inconclusive.

For Cc1ccc(S(=O)(=O)c2c(N)n(Cc3ccco3)c3nc4ccccc4nc23)cc1 the results were ASM inhibitor inactive, ClpP mod 14µM*, Mito fusion yeast 5%, RGS4 inhibitor inconclusive, IDH1 R132H inh 0% and LDHA block 0.
Screening Cc1ccc(CNc2oc(-c3ccco3)nc2C#N)cc1 returned ASM inhibitor -5%, ClpP mod 16µM*, Mito fusion yeast 7%, RGS4 inhibitor 20%, IDH1 R132H inh 12% and LDHA block -13.
CC1=CC2=NC(=O)CC(C)(C(=O)N(CC(=O)NC(C)(C)C)C3CCCC3)N2C=C1 (stereo not given) was read as ASM inhibitor -1%, ClpP mod 32µM*, Mito fusion yeast 2%, RGS4 inhibitor -12%, IDH1 R132H inh -4% and LDHA block -7.
`COc1ccc(NC(=O)c2cc(OC)c3cc(Cl)ccc3n2)cc1` gave LDHA block -11.
`C=CCn1cc(-c2cccc(Cl)c2)cc(C#N)c1=O` gave ASM inhibitor 114%, ClpP mod 28µM*, Mito fusion yeast 2%, RGS4 inhibitor -6%, IDH1 R132H inh 3% and LDHA block 0.
Screening CC1(C(=O)Nc2cccc(-n3cnnn3)c2)Cc2ccccc2C(=O)O1 (stereo not given) returned ASM inhibitor -3%, ClpP mod 35µM*, RGS4 inhibitor -4%, IDH1 R132H inh 3% and LDHA block -8.
Screening Cn1c(Sc2ncc(C(F)(F)F)cc2Cl)nnc1-c1ccncc1 returned LDHA block -1.
COC(=O)c1ccc(C2c3c(-c4ccc(Br)cc4)n[nH]c3C(=O)N2c2ccc(Cl)cc2)cc1 (stereo not given) was read as ClpP mod -7%, RGS4 inhibitor -29%, IDH1 R132H inh -12% and LDHA block -2.
For CCc1nc(NCCN(C)C)c(C#N)c2c1CCCC2 the results were LDHA block 1.
`OCCNc1nc(N2CCOCC2)nc2ccccc12` gave LDHA block 1.
For CC(=O)c1ccc(N2CCN(S(=O)(=O)c3cc4[nH]c(=O)c(=O)[nH]c4cc3C)CC2)cc1 the results were ASM inhibitor -7%, ClpP mod -6%, Mito fusion yeast -1%, RGS4 inhibitor -10%, IDH1 R132H inh -5% and LDHA block -30*!.
Screening COc1cccc(N2C(=O)CSC23C(=O)N(Cc2ccccc2)c2ccccc23)c1 (stereo not given) returned ClpP mod 0%, RGS4 inhibitor -34%, IDH1 R132H inh -12% and LDHA block -4.
COc1cc(-c2nc3ccccc3s2)ccc1O was read as ASM inhibitor inactive, ClpP mod 8.9µM*, Mito fusion yeast 12%, RGS4 inhibitor 7%, IDH1 R132H inh -20% and LDHA block -10.
Screening CCN(CC)CCCC(C)Nc1c2ccc(Cl)cc2nc2ccc(OC)cc12 (stereo not given) returned ClpP mod -3%, Mito fusion yeast 10%, RGS4 inhibitor 21µM* and LDHA block 11.
COc1ccc(CC(=O)Nc2cccc(-c3cn4ccccc4n3)c2)cc1 was read as ASM inhibitor 0%, ClpP mod 20µM*, Mito fusion yeast 9%, RGS4 inhibitor -25%, IDH1 R132H inh -10% and LDHA block -8.
Screening O=C1CSC(c2nn(-c3ccccc3)cc2-c2cc3ccccc3oc2=O)N1Cc1ccco1 (stereo not given) returned ASM inhibitor 90%, ClpP mod 35µM*, Mito fusion yeast 7%, RGS4 inhibitor 8%, IDH1 R132H inh 11% and LDHA block -17.
Screening Cc1ccc(C(=O)CCC(=O)O)s1 returned LDHA block 1.
`O=C(O)CCn1c2c(c3ccccc31)CCCC2` gave ASM inhibitor 0%, ClpP mod 25µM*, Mito fusion yeast 6%, RGS4 inhibitor -7%, IDH1 R132H inh 4% and LDHA block 0.
For N#Cc1ccc(C(=O)CSc2n[nH]c(=O)n2Cc2ccco2)cc1 the results were ASM inhibitor 5%, ClpP mod 28µM*, Mito fusion yeast -2%, RGS4 inhibitor -27%, IDH1 R132H inh 0% and LDHA block -5.
CN(CC(=O)Nc1ccccc1C(F)(F)F)C1CCc2ccccc21 (stereo not given) was read as LDHA block -3.
Nc1c(C(=O)Nc2nc3ccccc3s2)sc2nc(-c3cccs3)ccc12 was read as ASM inhibitor 15%, ClpP mod 0%, Mito fusion yeast 3%, RGS4 inhibitor inconclusive, IDH1 R132H inh -7% and LDHA block -17.
For Cc1nn(CC(O)c2cccc(F)c2)c(=O)c2ccccc12 (stereo not given) the results were LDHA block -5.
For COc1ccccc1-c1nn2c(C(F)(F)F)nnc2s1 the results were ASM inhibitor -3%, ClpP mod 13µM*, Mito fusion yeast -3%, RGS4 inhibitor -11%, IDH1 R132H inh 3% and LDHA block 0.
`Nc1c(C(=O)Nc2ccc3c(c2)OCCO3)nnn1Cc1cccc(Cl)c1` gave ASM inhibitor -3%, Mito fusion yeast inconclusive, RGS4 inhibitor -5%, IDH1 R132H inh -8% and LDHA block -6.
For CCN(C(=O)CSc1nc2ccc(C)cc2[nH]1)C1CCS(=O)(=O)C1 (stereo not given) the results were ASM inhibitor 0%, ClpP mod 0%, RGS4 inhibitor -11%, IDH1 R132H inh 3% and LDHA block -3.
OC(c1nc2ccccc2[nH]1)C(O)c1nc2ccccc2[nH]1 (stereo not given) was read as ASM inhibitor 0%, ClpP mod 1%, Mito fusion yeast 0%, RGS4 inhibitor -11%, IDH1 R132H inh 8% and LDHA block -2.
Screening COC(=O)C1CCN(C(=O)COC(=O)c2n[nH]c3ccccc23)CC1 returned ASM inhibitor 0%, ClpP mod 32µM*, Mito fusion yeast -2%, RGS4 inhibitor -21%, IDH1 R132H inh 8% and LDHA block 0.
`Cc1cc(C)nc(NC(=O)c2cc(-c3ccc(C)s3)nc3ccccc23)c1` gave ASM inhibitor 382%, ClpP mod 16µM*, Mito fusion yeast 24%, RGS4 inhibitor -51%, IDH1 R132H inh 1% and LDHA block -1.
